From PubChem BioAssay come the findings set out here.

Results filed as inconclusive are left out. Calls of active or inactive are those of the source. Unless noted, no stated cut-off is given here; in the data, active means percent of DMSO control GFP below about 86%; inactive means the rest, inconclusive results apart.

Assay [1] in a line: rapamycin-like changes in RPL19A-GFP expression – cell-based, S. cerevisiae, multiplex flow cytometry, primary screen (AID 1862).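 Further: lower values mimic rapamycin by blocking the RPL19A rise seen in DMSO cells.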 The settings on record: S. cerevisiae RPL19A-GFP strain, flow cytometry fluorescence, 3 h; at 10 µM; stronger effect = lower value.
Assay [2] is described as follows: TOR pathway GLN3 branch reporter MEP2-GFP changes – S. cerevisiae, multiplex flow cytometry, primary screen (AID 1867;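 active means GFP response, as percent of the DMSO control, above the screen-wide mean plus 3 SD, about 139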;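 further: median GFP channel fluorescence of barcode-gated MEP2-GFP cells measured by flow cytometry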). The settings on record: S. cerevisiae MEP2-GFP strain, 3 h, at 10 µM, stronger effect = higher value, 100% means same as DMSO wells.
A short description of assay [3]: TOR pathway RTG branch CIT2 reporter changes – S. cerevisiae, GFP fusion, multiplex flow cytometry, primary screen (AID 1870;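 active means percent response above a set limit, the screen-wide mean plus 3 SD, cut at about 130% in these data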;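 further: barcoded CIT2-GFP strain pooled with four other GFP strains with rapamycin as positive control; median GFP fluorescence per well over plate mean of DMSO wells so 100% = DMSO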). The conditions noted are these: S. cerevisiae CIT2-GFP expression, 3 h, at 10 µM, stronger effect = higher value.
The nature of assay [4]: TOR pathway LAP4-GFP level changes – S. cerevisiae, multiplex flow cytometry, primary screen (AID 1873;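 active means GFP signal, as percent of the solvent control, above the screen mean plus 3 SD, about 149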). The conditions noted are these: S. cerevisiae LAP4-GFP expression, 3 h, at 10 µM, stronger effect = higher value.
The nature of assay [5]: yeast AGP1-GFP level changes, GLN3 branch – cell-based, multiplex flow cytometry, S. cerevisiae, primary screen (AID 1887;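 active means GFP signal above the screen-wide mean plus 3 SD, that is over about 124.5% of the solvent control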;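 further: AGP1-GFP fusion strain of S. cerevisiae within a five-strain barcoded multiplex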). The settings on record: 3 h, at 10 µM, stronger effect = higher value.
The nature of assay [6]: reduced mouse 2C T cell binding to pMHC/ICAM-1 vesicles – MLPCN validation set, flow cytometry, LFA-1/ICAM-1 modulator project, pilot screen (AID 2523;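 active means response below a set limit, under 55% cells CD8-positive and vesicle-bound, and CD8 cells' 90th-percentile brightness under 279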;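 on vesicle binding response: mean PE anti-B7-1 fluorescence of CD8+ cells relative to row control; 100% = QL9-loaded vesicles with DMSO vehicle in the same plate row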). The conditions noted are these: 2C mouse CD8+ T cells, at 7 µM, stronger effect = lower value; double positive events: measured here: CD8+/vesicle+ event percentage.
In assay [7] the target is Integrin beta-1 (Homo sapiens) + Integrin alpha-4 (Homo sapiens) (UniProt P13612+P05556). Description: alpha4beta1 integrin LIBS antibody binding reduction – U937 cells, HUTS-21 mAb, flow cytometry, validation set, VLA-4 allosteric modulator project, pilot screen (AID 2674;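 active means inhibition above 50%, about 3 SD of the validation set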;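 further: antibody binding induced by the VLA-4 ligand LDV present at three times its Kd; 0% = LDV ligand with antibody and no compound and 100% = antibody without LDV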). The settings on record: HUTS-21 LIBS mAb binding, at 6.7 µM, stronger effect = higher value, binding induced by LDV ligand.
Chain of Integrin beta-1 (Homo sapiens) + Integrin alpha-4 (Homo sapiens) (P05556 whole entry, looked up): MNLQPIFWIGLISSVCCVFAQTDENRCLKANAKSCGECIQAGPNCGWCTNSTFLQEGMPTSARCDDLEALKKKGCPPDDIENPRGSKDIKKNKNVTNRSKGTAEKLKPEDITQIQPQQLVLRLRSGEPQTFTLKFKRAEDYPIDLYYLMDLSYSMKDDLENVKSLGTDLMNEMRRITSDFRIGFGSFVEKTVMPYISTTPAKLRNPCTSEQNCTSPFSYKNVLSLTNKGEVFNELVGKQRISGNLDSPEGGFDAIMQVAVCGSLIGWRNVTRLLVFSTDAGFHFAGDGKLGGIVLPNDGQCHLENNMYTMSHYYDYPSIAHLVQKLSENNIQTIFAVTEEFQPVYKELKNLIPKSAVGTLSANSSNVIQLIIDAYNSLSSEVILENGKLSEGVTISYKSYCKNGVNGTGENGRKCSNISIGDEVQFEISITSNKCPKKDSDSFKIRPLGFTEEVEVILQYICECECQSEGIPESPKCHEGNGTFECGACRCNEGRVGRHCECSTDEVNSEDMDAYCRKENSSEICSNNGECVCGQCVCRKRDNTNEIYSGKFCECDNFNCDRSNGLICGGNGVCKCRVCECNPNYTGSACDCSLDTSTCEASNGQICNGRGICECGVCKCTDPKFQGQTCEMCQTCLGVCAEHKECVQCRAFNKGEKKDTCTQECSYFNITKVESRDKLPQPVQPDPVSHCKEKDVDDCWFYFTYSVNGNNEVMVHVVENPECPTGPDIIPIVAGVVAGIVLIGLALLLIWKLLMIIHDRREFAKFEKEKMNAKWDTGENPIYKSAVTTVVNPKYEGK
Chain of Integrin beta-1 (Homo sapiens) + Integrin alpha-4 (Homo sapiens) (P13612 whole entry, looked up): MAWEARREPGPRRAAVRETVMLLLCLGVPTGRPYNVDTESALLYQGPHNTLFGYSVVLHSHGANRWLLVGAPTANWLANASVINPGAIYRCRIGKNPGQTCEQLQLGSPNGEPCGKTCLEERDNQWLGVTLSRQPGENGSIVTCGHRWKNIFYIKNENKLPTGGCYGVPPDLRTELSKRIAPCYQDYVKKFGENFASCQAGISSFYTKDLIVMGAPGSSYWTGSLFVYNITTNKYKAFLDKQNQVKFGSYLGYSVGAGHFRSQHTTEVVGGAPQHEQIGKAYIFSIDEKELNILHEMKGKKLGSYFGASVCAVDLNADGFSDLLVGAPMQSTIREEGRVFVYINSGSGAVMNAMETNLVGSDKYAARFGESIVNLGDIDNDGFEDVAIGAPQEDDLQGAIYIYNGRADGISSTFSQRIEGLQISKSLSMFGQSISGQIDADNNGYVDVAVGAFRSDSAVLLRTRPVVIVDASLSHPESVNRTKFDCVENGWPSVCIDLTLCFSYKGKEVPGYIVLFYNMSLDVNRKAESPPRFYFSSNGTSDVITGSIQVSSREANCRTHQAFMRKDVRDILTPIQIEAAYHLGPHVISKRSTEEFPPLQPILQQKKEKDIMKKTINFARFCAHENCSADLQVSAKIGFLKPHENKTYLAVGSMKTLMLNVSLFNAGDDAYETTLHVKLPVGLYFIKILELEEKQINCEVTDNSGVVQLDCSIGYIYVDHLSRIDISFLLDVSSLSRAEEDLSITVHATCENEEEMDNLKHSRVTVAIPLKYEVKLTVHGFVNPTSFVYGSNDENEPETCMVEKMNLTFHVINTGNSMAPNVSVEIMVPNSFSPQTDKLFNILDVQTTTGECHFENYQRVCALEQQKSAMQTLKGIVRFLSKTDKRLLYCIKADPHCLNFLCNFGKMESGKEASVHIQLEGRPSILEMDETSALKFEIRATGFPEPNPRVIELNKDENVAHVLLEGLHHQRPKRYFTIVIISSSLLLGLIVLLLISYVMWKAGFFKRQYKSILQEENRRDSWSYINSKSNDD

The nature of assay [8]: calorie-restriction mimetic ROS inhibitors, yeast – validation compound set, pilot screen (AID 2706;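 active means superoxide response below 65% of plate, a cut near 3 SD across the whole screen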;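 further: yeast exposed to compound for one week at 30 degrees C before staining; 100% = mean of all compound wells on the same plate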). The settings on record: S. cerevisiae aging, superoxide DHE fluorescence; at 10 µM; stronger effect = lower value.
Assay [9] addresses Beta-adrenergic receptor kinase 1 (Homo sapiens) (UniProt P25098). Description: GRK2 binders displacing RNA aptamer, biochemical, validation, human GRK2, bead flow cytometry (AID 488806;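 active means aptamer binding inhibition above 30%, about 3 SD of noise from non-fluorescent compounds; inactive means inhibition at or below 30%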). The conditions noted are these: bead-bound GRK2, FAM-aptamer displacement, at 10 µM, stronger effect = higher value.
Assay [10] addresses Beta-2 adrenergic receptor (Homo sapiens) (UniProt P07550). Description: agonist-induced loss of surface beta2AR – cell-based, FAP fluorogen, flow cytometry, validation set, pilot screen (AID 504459;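 active means percent response above 42, roughly 3 SD of non-fluorescent test compounds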;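 further: agonist-driven loss of surface beta2AR via internalization measured by FAP dye flow cytometry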). The conditions noted are these: Am2.2-beta2AR cells, at 10 µM, stronger effect = higher value.
Assay [11] has as its target AP-2 complex subunit beta (Homo sapiens) (UniProt P63010). Description: beta-arrestin/AP2 interaction blockers – biochemical, validation set, GST-AP2 beads, flow cytometry, pilot screen (AID 504541;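 active means inhibition above 54%, about 3 SD of non-fluorescent compounds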;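 further: AP2 carries R879A mutation and is captured from E. coli lysate; bead-bound FITC arrestin peptide fluorescence measuring arrestin peptide binding to AP2; 0% = DMSO wells and 100% = excess unlabeled arrestin peptide control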). The conditions noted are these: FITC arrestin peptide, at 10 µM, stronger effect = higher value, AP2 beta2 appendage fragment, R879A mutant.
Assay [12] can be described thus: cytosolic pH regulators acting via V-ATPase – S. cerevisiae, pHLuorin, HTS validation (AID 504600; in the data active means response above about 15%;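 further: plate controls were DMSO for no effect and reference compound for full effect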). The conditions noted are these: V-ATPase proton transport, at 10 µM, stronger effect = higher value.
In assay [13] the test system is anti-desmoglein-3 scFv antibody binding to human DSG3. Description: blockers of pathogenic pemphigus antibody–desmoglein-3 binding – biochemical, validation compound set, bead-based, flow cytometry, pilot screen (AID 588368;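 active means binding below the plate cutoff, the plate median minus 3 SD, with a reading above zero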;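 further: signal is the median channel fluorescence of bead-bound GFP antibody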). The settings on record: Protein G beads, DSG3-Fc, scFv-GFP binding, at 10 µM, stronger effect = lower value.
A short description of assay [14]: Nile Red efflux blockade in pump-expressing yeast – validation compound set, multiplex, phenotypic, pilot screen (AID 588506;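 active means efflux inhibition above 0.42, the validation set average plus 4 SD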;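 further: Nile Red retained in cells so higher fluorescence means more efflux inhibition; 0 = negative control wells and 1 = enniatin B 25 µM full block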). The conditions noted are these: S. cerevisiae pump-expressing triplex, Nile Red efflux flow cytometry; at 10 µM; stronger effect = higher value; the pumps come from Candida albicans.
Assay [15] has as its target ATP-binding cassette sub-family B member 6 (Homo sapiens) (UniProt Q9NP58). The experiment in a line: blockers of ABCB6-driven porphyrin uptake – K562-ABCB6 cells, flow cytometry, validation set, pilot screen (AID 588550;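 active means inhibition above the screen-wide mean plus 3 SD, about 51%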;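 further: 0% = DMSO wells and 100% = benzethonium chloride 70 µM positive control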). The settings on record: K562-ABCB6 porphyrin accumulation, 1 h, at 10 µM, stronger effect = higher value.
Assay [16] is described as follows: AML differentiation inducers, ER-HoxA9 marrow cells – cell-based, GFP/MAC1 double positive, flow cytometry, validation set, primary screen (AID 588685;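 active means differentiation response of at least 50%, scaled between solvent and reference control, from cells with both markers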;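 further: compound exposure lasts four days before antibody staining and flow analysis; 0% = DMSO wells and 100% = 5 µM fulvestrant positive control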). The conditions noted are these: stronger effect = higher value, normalized: vehicle 0, fulvestrant 100.

Chain of ATP-binding cassette sub-family B member 6 (Homo sapiens) (Q9NP58 whole entry, looked up): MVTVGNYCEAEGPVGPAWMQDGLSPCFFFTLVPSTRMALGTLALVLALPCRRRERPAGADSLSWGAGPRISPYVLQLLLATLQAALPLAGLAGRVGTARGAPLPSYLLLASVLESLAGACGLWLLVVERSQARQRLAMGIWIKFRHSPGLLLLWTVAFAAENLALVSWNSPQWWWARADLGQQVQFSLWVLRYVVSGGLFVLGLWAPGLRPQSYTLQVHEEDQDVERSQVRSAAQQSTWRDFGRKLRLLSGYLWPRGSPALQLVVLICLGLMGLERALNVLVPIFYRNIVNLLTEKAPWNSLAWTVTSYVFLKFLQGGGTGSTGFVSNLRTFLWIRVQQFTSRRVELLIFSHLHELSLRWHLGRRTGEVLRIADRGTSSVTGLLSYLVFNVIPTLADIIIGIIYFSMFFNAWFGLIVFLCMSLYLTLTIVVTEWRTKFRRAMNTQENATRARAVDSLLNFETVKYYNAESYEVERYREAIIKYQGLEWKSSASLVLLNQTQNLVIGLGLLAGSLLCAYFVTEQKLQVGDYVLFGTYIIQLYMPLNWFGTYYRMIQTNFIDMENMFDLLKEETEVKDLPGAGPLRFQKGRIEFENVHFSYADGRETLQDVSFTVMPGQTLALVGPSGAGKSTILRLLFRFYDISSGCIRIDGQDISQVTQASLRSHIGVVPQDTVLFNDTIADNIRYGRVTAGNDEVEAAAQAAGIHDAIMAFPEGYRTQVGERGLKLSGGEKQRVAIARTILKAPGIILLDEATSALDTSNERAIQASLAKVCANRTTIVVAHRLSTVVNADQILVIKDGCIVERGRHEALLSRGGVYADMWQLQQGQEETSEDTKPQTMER
Chain of Beta-adrenergic receptor kinase 1 (Homo sapiens) (P25098 whole entry, looked up): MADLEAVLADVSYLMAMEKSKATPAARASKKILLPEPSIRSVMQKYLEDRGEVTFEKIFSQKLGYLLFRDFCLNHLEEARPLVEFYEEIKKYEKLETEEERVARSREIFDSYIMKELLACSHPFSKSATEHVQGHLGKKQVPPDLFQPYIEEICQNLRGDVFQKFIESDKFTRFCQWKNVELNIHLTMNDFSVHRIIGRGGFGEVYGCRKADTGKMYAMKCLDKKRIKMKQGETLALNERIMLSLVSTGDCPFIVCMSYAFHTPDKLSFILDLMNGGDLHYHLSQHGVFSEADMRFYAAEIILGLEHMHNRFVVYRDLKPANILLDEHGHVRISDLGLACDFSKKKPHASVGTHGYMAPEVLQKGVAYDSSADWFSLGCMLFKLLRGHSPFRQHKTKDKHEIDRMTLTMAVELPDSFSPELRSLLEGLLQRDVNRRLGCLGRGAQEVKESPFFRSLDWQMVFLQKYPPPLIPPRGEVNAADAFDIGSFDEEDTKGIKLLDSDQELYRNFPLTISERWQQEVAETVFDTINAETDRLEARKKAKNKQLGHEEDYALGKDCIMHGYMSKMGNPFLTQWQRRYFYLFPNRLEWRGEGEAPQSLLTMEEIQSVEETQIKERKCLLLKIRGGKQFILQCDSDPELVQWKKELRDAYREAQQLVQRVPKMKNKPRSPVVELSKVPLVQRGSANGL
Chain of Beta-2 adrenergic receptor (Homo sapiens) (P07550 whole entry, looked up): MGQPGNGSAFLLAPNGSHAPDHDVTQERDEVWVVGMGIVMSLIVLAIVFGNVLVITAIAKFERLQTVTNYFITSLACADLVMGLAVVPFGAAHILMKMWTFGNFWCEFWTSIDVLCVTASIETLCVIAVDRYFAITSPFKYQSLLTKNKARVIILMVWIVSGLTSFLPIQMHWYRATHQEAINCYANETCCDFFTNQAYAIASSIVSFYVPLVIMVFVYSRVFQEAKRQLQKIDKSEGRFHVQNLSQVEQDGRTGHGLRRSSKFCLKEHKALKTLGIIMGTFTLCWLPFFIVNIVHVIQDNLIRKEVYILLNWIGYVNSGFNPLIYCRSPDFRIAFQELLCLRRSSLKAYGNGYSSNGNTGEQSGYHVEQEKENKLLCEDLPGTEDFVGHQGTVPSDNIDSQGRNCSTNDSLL
Chain of AP-2 complex subunit beta (Homo sapiens) (P63010 whole entry, looked up, the tested form may be a part, one chain of several): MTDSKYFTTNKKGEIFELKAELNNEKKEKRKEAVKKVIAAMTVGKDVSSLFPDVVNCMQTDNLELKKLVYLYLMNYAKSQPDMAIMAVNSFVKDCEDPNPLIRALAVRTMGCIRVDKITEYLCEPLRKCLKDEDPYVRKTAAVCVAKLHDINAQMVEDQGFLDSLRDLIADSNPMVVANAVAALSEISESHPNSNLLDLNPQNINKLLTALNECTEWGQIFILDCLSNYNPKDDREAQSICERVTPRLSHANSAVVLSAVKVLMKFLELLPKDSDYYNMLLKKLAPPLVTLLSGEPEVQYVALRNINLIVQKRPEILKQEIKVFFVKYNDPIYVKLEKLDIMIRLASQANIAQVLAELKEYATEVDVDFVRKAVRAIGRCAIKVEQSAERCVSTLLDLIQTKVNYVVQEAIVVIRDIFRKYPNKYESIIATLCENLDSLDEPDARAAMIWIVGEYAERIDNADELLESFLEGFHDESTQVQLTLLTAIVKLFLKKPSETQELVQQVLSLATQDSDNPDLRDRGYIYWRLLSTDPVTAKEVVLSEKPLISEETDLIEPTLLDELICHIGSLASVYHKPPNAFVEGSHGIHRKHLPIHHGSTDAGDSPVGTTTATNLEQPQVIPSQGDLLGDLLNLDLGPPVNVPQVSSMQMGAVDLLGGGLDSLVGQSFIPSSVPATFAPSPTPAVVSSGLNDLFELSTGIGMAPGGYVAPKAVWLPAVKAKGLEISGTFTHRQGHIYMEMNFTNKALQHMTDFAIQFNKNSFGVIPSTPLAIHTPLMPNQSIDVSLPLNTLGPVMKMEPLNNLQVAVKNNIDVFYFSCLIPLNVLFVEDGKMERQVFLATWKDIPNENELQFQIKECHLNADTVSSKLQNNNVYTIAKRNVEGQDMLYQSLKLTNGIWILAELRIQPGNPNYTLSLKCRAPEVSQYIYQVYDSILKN

With `O=c1[nH]c(=O)n([C@H]2C[C@H](O)[C@@H](CO)O2)cc1C(F)(F)F`, the percent of DMSO control GFP in assay [1] is 103% (inactive). The results for the GFP response vs DMSO in assay [2] and in assay [4] were 101% (inactive) and 94% (inactive), respectively. The percent response of DMSO control in [3] is 97.8% (inactive). The GFP response, % of DMSO in [5] is 94.8% (inactive). In assay [6], this molecule returned a double positive events of 58.6%. Moreover, in [6], the vesicle binding response was 48.9% (inactive). Also, the inhibition in assay [7] is -11.9% (inactive); in [11], 13.9% (inactive); in assay [15], 1% (inactive). For the same molecule, the superoxide response (% of plate) in assay [8] is 108% (inactive). The aptamer binding inhibition in [9] was 1% (inactive). Also, the results for the response in assay [10] and in assay [12] were -1.49% (inactive) and -1.8% (inactive), respectively. In addition, the binding (% of control) in assay [13] was 100% (inactive). For the same molecule, the efflux inhibition (fraction of control) in assay [14] is 0.02 (inactive). In addition, the differentiation response in assay [16] is -1.71% (inactive).

`CC12CCC(C(=O)NCc3ccc4c(c3)OCO4)(CC1=O)C2(C)C` (stereo not given): the percent of DMSO control GFP in [1] was 100% (inactive). Further, the values for the GFP response vs DMSO in [2] and in assay [4] were 98.6% (inactive) and 102% (inactive), respectively. Further, in assay [3], the percent response of DMSO control is 103% (inactive). Moreover, in assay [5], the GFP response, % of DMSO was 107% (inactive). Also, the double positive events in assay [6] was found to be 60.9%. Besides, in [6], the vesicle binding response was 252% (inactive). Further, the inhibition is 0.59% (inactive) in assay [7], 4.11% (inactive) in assay [11] and 6% (inactive) in assay [15]. Also, the superoxide response (% of plate) in [8] is 113% (inactive). The aptamer binding inhibition in [9] is 0% (inactive). In addition, the values for the response in [10] and in assay [12] were -30.8% (inactive) and -1.56% (inactive), respectively. Besides, the binding (% of control) in [13] was 105% (inactive). For the same molecule, in assay [14], the efflux inhibition (fraction of control) is 0.08 (inactive). In addition, the differentiation response in assay [16] was -1.05% (inactive).

In the case of `Cc1nc2c(c3c1[nH]c1ccccc13)C(=O)CC(C)(C)C2`, in assay [1], the percent of DMSO control GFP was 99.1% (inactive). Also, the GFP response vs DMSO in [2] and in assay [4] was 114% (inactive) throughout. In assay [3], the percent response of DMSO control is 86.3% (inactive). In assay [5], the GFP response, % of DMSO was 102% (inactive). The same molecule returned a double positive events in assay [6] of 59.1%. Further, the vesicle binding response in assay [6] is 186% (inactive). Further, the inhibition was 6.4% (inactive) in assay [7], 6.18% (inactive) in assay [11] and 1% (inactive) in assay [15]. For the same molecule, the superoxide response (% of plate) in [8] was 99.2% (inactive). For the same molecule, in assay [9], the aptamer binding inhibition is 3% (inactive). Besides, the values for the response in [10] and in assay [12] were 31.6% (inactive) and -1.94% (inactive), respectively. Also, the binding (% of control) in assay [13] is 98.9% (inactive). Further, in [14], the efflux inhibition (fraction of control) was 0.3 (inactive). In addition, the differentiation response in assay [16] is -5.6% (inactive).

For the molecule `CCNC(=O)C12CCC(C)(C(=O)O1)C2(C)C` (stereo not given), the percent of DMSO control GFP in assay [1] is 105% (inactive). Besides, the figures for the GFP response vs DMSO in [2] and in assay [4] were 102% (inactive) and 95.8% (inactive), respectively. The percent response of DMSO control in assay [3] is 102% (inactive). Further, in assay [5], the GFP response, % of DMSO is 101% (inactive). The molecule also returned a double positive events in [6] of 60.6%. Moreover, the vesicle binding response in assay [6] is 120% (inactive). The inhibition in assay [7] is 8.28% (inactive); in [11] it was 6.39% (inactive); in assay [15] it was 7% (inactive). Also, the superoxide response (% of plate) in assay [8] is 105% (inactive). The aptamer binding inhibition in assay [9] is 2% (inactive). In addition, the response in assay [10] was 6.09% (inactive); in [12], 2.81% (inactive). In addition, the binding (% of control) in [13] was 95.7% (inactive). Besides, the efflux inhibition (fraction of control) in assay [14] is -0.54 (inactive). For the same molecule, the differentiation response in [16] is 1.17% (inactive).

Consider `COc1ccc(-c2[nH]ncc2CN(C)C(C)c2ccon2)c(OC)c1` (stereo not given), for which the percent of DMSO control GFP in assay [1] is 92.4% (inactive). The figures for the GFP response vs DMSO in assay [2] and in assay [4] were 137% (inactive) and 78.7% (inactive), respectively. For the same molecule, in assay [3], the percent response of DMSO control was 106% (inactive). In addition, the GFP response, % of DMSO in assay [5] is 91% (inactive). In addition, in assay [6], the double positive events was 61.9%. The vesicle binding response in assay [6] was 143% (inactive). The inhibition in assay [7] is 10.3% (inactive); in [11], 8% (inactive); in [15] it was 11% (inactive). In addition, the superoxide response (% of plate) in [8] is 99.7% (inactive). Moreover, in assay [9], the aptamer binding inhibition was 2% (inactive). The response in assay [10] was -3.13% (inactive); in assay [12] it was -3.5% (inactive). In addition, the binding (% of control) in [13] was 105% (inactive). Besides, in assay [14], the efflux inhibition (fraction of control) is 0.01 (inactive). In addition, the differentiation response in assay [16] is -4.91% (inactive).
